Assay [1] addresses Lysosomal acid glucosylceramidase (Homo sapiens) (UniProt P04062). Kind of assay: Glucocerebrosidase-p2 (AID 348; in the data active = potency below about 10 µM; also: potency is read from the fitted curve at half-maximal effect). The note with it: purified GBA, blue fluorogenic substrate, 40 min. A digest of the protocol:
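Compounds titrated from 0.6 nM upwards against 0.2 nM enzyme in pH 5.9 citric acid/KH2PO4, taurocholate, tween-20; blue fluorogenic substrate 80 uM, 40 min room temperature, stopped and read Ex 365/Em 440 for AC50.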

The nature of assay [2]: AP1 Signaling Pathway (AID 357). Also: % is scaled to controls: 0 for no effect and ±100 for the full control effect. The note with it: ME-180 AP-1-bla reporter, EGF-induced, beta-lactamase ratio, 5 h; at 7.69 µM (top of the series) unless noted. A digest of the protocol: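 First, ME-180 AP-1-bla cells were cultured overnight at 37 °C in low-serum Opti-MEM. Next, titrated compounds with EC50 EGF were incubated 5 hours. Finally, CCF4 was added for 2.5 hours and the 460/530 nm ratio recorded.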

In assay [3] the target is Cytochrome P450 1A2 (Homo sapiens) (UniProt P05177). Kind of assay: p450-cyp1a2 (AID 410; calls by dose curve; also: potency is read from the fitted curve at half-maximal effect;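 as to activity change, negative = inhibition: -100% = full effect of reference inhibitor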). The note with it: recombinant CYP1A2, luciferin-ME demethylation, luminescence; series mostly up to 11.4 µM. In short, it runs like this: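 Human CYP1A2 (20nM) demethylated Luciferin-ME at its Km (100uM) in 100mM KPO4. After 10 min compound preincubation, NADPH regeneration ran the reaction 60 min at room temperature. Luciferin was read by luminescence, normalized to 57 uM furafylline.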
Sequence of Cytochrome P450 1A2 (Homo sapiens) (P05177 whole entry, looked up): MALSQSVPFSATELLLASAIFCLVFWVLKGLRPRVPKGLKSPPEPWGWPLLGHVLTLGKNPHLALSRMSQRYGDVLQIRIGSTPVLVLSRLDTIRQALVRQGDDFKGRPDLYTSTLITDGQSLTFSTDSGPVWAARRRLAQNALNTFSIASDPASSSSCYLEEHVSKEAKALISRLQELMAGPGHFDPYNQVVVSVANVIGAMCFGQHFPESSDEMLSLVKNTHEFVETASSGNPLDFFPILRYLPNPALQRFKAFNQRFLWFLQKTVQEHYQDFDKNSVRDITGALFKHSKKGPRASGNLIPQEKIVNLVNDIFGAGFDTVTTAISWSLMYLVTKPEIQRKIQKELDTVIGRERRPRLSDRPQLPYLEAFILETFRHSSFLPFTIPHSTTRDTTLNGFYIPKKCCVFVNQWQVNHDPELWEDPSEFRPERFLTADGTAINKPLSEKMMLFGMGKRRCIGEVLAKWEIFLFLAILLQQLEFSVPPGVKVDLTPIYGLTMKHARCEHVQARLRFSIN

A short description of assay [4]: NFAT Signaling Pathway (AID 444).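 Also: carbachol stimulus at about its EC50 of 1 µM final; % is scaled to controls: 0 for no effect and ±100 for the full control effect.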 The note with it: Jurkat NFAT-bla M1, carbachol, beta-lactamase ratio, 5 h; at 7.69 µM (top of the series) unless noted. A digest of the protocol:
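Read-out: CCF4 FRET ratio (460 nm/530 nm) after 1 h RT dye loading, used for %activity and AC50 from titration series. Cells: Jurkat NFAT-β-lactamase/M1 line, treated with compound plus 1 uM carbachol for 5 h, 37 °C.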

A short description of assay [5]: Stat Signaling Pathway (AID 446).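 Also: ME-180 cervical cancer cells given 40 pM IL-6 alongside compound; SIE-controlled beta-lactamase reporter measured as 460/530 nm FRET emission ratio; % is scaled to controls: 0 for no effect and ±100 for the full control effect.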 The note with it: ME-180 (cervical carcinoma) SIE beta-lactamase reporter, IL-6 stimulated, 5 h; at 7.69 µM (top of the series) unless noted. In short, it runs like this: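 IL-6/STAT signaling read in ME-180 cells via an SIE beta-lactamase reporter. Stimulus was 40 pM IL-6 (its AC50) for 5 hrs, so both activation and inhibition register.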
Assay [6] deals with Glucocorticoid receptor (Homo sapiens) (UniProt P04150). Kind of assay: GR-GFP Redistribution (AID 450;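 active = compounds whose dose series gives a full or clear partial fitted curve of increased nuclear translocation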; also: potency is read from the fitted curve at half-maximal effect). The note with it: U2OS GR-GFP nuclear translocation, laser cytometry, 2 h.
Sequence of Glucocorticoid receptor (Homo sapiens) (P04150 whole entry, looked up, the tested form may be a part): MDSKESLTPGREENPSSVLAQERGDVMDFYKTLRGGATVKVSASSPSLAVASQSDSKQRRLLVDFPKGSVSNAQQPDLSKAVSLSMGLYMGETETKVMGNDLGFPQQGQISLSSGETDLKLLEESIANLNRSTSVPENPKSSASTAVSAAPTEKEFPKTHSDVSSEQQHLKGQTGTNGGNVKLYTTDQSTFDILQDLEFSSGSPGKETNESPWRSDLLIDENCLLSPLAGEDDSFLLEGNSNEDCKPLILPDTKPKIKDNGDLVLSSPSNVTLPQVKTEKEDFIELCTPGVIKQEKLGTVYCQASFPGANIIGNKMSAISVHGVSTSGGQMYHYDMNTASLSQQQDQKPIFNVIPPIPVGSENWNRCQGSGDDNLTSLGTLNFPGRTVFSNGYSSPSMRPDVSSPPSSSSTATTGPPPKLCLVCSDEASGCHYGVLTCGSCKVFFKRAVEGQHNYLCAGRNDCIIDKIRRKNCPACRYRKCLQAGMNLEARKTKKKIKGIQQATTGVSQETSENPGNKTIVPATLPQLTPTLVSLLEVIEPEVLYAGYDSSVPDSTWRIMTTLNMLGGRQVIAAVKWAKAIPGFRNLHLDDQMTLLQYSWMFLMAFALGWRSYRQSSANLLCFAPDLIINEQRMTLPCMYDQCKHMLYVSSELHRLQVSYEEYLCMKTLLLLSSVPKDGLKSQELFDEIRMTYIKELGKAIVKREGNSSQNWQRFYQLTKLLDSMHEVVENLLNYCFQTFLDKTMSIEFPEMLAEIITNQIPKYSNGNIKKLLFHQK
Assay [7] shares this target. Kind of assay: GR-EFC Redistribution (AID 451; calls by dose curve; also: potency is read from the fitted curve at half-maximal effect). The note with it: CHO-K1 GR-EFC translocation, beta-gal luminescence, 2 h. A digest of the protocol: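 Translocation of GR-ED fusion to nuclear EA restores b-gal, read by luminescence after 1 h room-temperature detection. Engineered CHO-K1 biosensor cells, 1,000/well, exposed 2 h at 37 C to titrations up to 46 uM final.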

Assay [8] deals with Mitogen-activated protein kinase 10 (Mus musculus) (UniProt Q61831). Kind of assay: JNK3 AlphaScreen Assay (AID 530).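 Also: kinase came from lysate of stimulated human HepG2 cells; signal reports phosphorylation of biotinylated GST-cJun 1-79 at Ser73 with 10 µM ATP; % is scaled to controls: 0 for no effect and ±100 for the full control effect.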 The note with it: JNK3 lysate, c-Jun phosphorylation; series mostly up to 11.4 µM. In short, it runs like this:
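Room-temperature AlphaScreen kinase assay; pre-activated HepG2 lysate as JNK3 source, biotin-GST-cJun(1-79) substrate, 10 uM ATP, compound 15 min preincubation.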

The target in assay [9] is 3',5'-cyclic-AMP phosphodiesterase 4B (Homo sapiens) (UniProt Q07343). Kind of assay: qHTS Assay for Inhibitors of PDE-IV (AID 607; active = well fitted activation curve with a large enough effect in the main read-out, with a control signal flat, not every such curve was filed as active; also: % of control where 0% means no effect). The note with it: HEK293 ACTOne CNG channel cells, membrane potential fluorescence; series mostly up to 22.9 µM. A digest of the protocol:
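Live HEK293 cells with a modified cyclic nucleotide-gated (CNG) channel report intracellular cAMP via membrane-potential dye fluorescence (ex 535/em 590 nm). Endogenous PDE-IV was targeted. Compounds were tested at up to 22.9 uM final; RO 20-1724 100 uM served as control.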

Assay [10] has as its target Cytochrome P450 3A4 (Homo sapiens) (UniProt P08684). Kind of assay: qHTS Assay for Inhibitors and Substrates of Cytochrome P450 3A4 (AID 884; active = well fitted curve in the direction sought with a large enough effect; an effect the other way counts as inactive or inconclusive; also: potency is read from the fitted curve at half-maximal effect; nearly all actives have a fitted effect of over 50% in size). The note with it: recombinant CYP3A4, Luciferin-PPXE luminescence; series mostly up to 57.1 µM. In short, it runs like this:
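20 nM human CYP3A4 with 25 uM Luciferin-PPXE (at KM) in 200 mM KPO4, preincubated 10 min with compound; NADPH regeneration started a 60 min RT reaction. Luciferin detected by luminescence, normalized to 57 uM ketoconazole as full inhibition.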
In general terms: qHTS replaces the single test concentration by a dilution series.

Assay [11] shares this target. Kind of assay: qHTS Assay for Activators of Cytochrome P450 3A4 (AID 885; active = well fitted curve in the direction sought with a large enough effect; an effect the other way counts as inactive or inconclusive; also: nearly all actives have a fitted effect of over 65% in size). The note with it: recombinant CYP3A4, Luciferin-PPXE luminescence, 60 min; series mostly up to 11.4 µM. In short, it runs like this: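 Quantitative HTS format: compounds preincubated with 20nM human CYP3A4 and Luciferin-PPXE substrate at KM, reaction started by NADPH regeneration, stopped after 60 min, luciferase luminescence read 20 min later.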

The nature of assay [12]: Confirmation and Secondary Assay for Modulators of Hemoglobin Beta Chain Splicing at IVS2 654 locus (AID 910; active = well fitted curve in the direction sought with a large enough effect; an effect the other way counts as inactive or inconclusive;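 also: HeLa cells stably carrying EGFP split by mutant beta-globin IVS2-654 intron; per-well total GFP intensity by laser scanning cytometry after 2-day treatment; % of control where 0% means no effect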). The note with it: HeLa EGFP-654 splicing reporter, GFP fluorescence, 48 h; series mostly up to 38.3 µM. A digest of the protocol: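 Readout: per-well total peak green fluorescence (488 nm ex, 500–520 nm em) from objects 5–250 µm, reflecting correct splicing of an EGFP-654 reporter. Compounds were applied for 2 days at 37 °C to overnight-plated HeLa EGFP-654 cells; controls were DMSO and 500 nM IVS2-654 PNA.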

Assay [13] is described as follows: Confirmation and Secondary Assay for Modulators of Hemoglobin Beta Chain Splicing at IVS2 705 locus (AID 930; active = well fitted curve in the direction sought with a large enough effect; an effect the other way counts as inactive or inconclusive;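 also: HeLa cells stably expressing the EGFP-705 splicing reporter; GFP fluorescence per well restored by corrected splicing of the IVS2-705 intron in EGFP; % of control where 0% means no effect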). The note with it: HeLa EGFP-705 splicing reporter, GFP fluorescence, 48 h; series mostly up to 38.3 µM. A digest of the protocol:
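First, HeLa EGFP-705 cells are seeded at 500/well in Optimem with 2% FCS and left overnight. Next, compound or DMSO is added for 2 days. Finally wells are laser-scanned and total peak GFP intensity scored.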

Assay [14] deals with Ubiquitin carboxyl-terminal hydrolase 1 (Homo sapiens) (UniProt O94782). Kind of assay: Inhibitors of USP1/UAF1: Pilot qHTS (AID 504865; active = well fitted curve in the direction sought with a large enough effect; an effect the other way counts as inactive or inconclusive; also: nearly all actives have a fitted effect of over 35% in size; also: potency is read from the fitted curve at half-maximal effect). The note with it: purified USP1/UAF1, Ub-rhodamine cleavage fluorescence; series mostly up to 114 µM. In short, it runs like this:
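Enzyme-free wells gave the negative control, while test wells held 1nM USP1/UAF1 preincubated with compound for 15 min at room temperature. Ub-Rho at 150nM final started the reaction, and fluorescence at 480/540 nm was recorded kinetically.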

A short description of assay [15]: qHTS profiling for inhibitors of Plasmodium falciparum proliferation (AID 504749; active = well fitted curve in the direction sought with a large enough effect; an effect the other way counts as inactive or inconclusive;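 also: 0% = DMSO vehicle and full inhibition = artemisinin control; nearly all actives have a fitted effect of over 60% in size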). The note with it: P. falciparum in erythrocytes, SYBR Green DNA, 72 h, at 28.7 µM (top of the series). In short, it runs like this: (§1)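 Three-day growth assay of blood-stage parasites in erythrocytes (0.3% parasitemia, 2.5% hematocrit) at 37 C, 5% CO2, quantified by SYBR Green DNA staining after overnight detergent lysis.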

Another assay deals with AS120. The assay is described as above. The note with it: P. falciparum in erythrocytes, SYBR Green DNA, 72 h; series mostly up to 28.7 µM. In short, it runs like this: as §1
A further assay has as its system CP203. The assay is described as above. The note with it: P. falciparum in erythrocytes, SYBR Green DNA, 72 h; series mostly up to 28.7 µM. A digest of the protocol:
as §1

For another assay, the system named is DFO2036. Described as above. The note with it: P. falciparum in erythrocytes, SYBR Green DNA, 72 h; series mostly up to 28.7 µM. In short, it runs like this:
as §1

The test system of the next assay is W2. The assay is described as above. The note with it: P. falciparum in erythrocytes, SYBR Green DNA, 72 h; series mostly up to 28.7 µM. A digest of the protocol: as §1
Assay [16] can be described thus: qHTS Assay for Inhibitors of Fructose-1,6-bisphosphate Aldolase from Giardia Lamblia: Coupling assay counterscreen confirmation (AID 2795; active = well fitted curve in the direction sought with a large enough effect; an effect the other way counts as inactive or inconclusive; also: % is scaled to controls: 0 for no effect and ±100 for the full control effect; nearly all actives have a fitted effect of over 55% in size). The note with it: GAPDH coupling enzyme counterscreen, biochemical; series mostly up to 57.5 µM. A digest of the protocol: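 Readings at 525 nm excitation and 598 nm emission follow a two-step room-temperature protocol: 10 min of compound (up to 57.5 uM final) with coupling enzyme reagent, then 20 min with substrate and AmpLite Red detection reagent.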

A number with no mark means an inactive call. Records with an inconclusive call do not appear. Some of the results follow. Activity calls are given as the source filed them. Unless noted, calls follow the shape of the dose curve; as a rule, active = well fitted curve in either direction with a large enough effect (not every such curve was filed as active); inconclusive = small, poorly fitted or top-dose-only effect, or another doubt; inactive = flat fitted curve, though single readings scatter.

Sequence of 3',5'-cyclic-AMP phosphodiesterase 4B (Homo sapiens) (Q07343 whole entry, looked up): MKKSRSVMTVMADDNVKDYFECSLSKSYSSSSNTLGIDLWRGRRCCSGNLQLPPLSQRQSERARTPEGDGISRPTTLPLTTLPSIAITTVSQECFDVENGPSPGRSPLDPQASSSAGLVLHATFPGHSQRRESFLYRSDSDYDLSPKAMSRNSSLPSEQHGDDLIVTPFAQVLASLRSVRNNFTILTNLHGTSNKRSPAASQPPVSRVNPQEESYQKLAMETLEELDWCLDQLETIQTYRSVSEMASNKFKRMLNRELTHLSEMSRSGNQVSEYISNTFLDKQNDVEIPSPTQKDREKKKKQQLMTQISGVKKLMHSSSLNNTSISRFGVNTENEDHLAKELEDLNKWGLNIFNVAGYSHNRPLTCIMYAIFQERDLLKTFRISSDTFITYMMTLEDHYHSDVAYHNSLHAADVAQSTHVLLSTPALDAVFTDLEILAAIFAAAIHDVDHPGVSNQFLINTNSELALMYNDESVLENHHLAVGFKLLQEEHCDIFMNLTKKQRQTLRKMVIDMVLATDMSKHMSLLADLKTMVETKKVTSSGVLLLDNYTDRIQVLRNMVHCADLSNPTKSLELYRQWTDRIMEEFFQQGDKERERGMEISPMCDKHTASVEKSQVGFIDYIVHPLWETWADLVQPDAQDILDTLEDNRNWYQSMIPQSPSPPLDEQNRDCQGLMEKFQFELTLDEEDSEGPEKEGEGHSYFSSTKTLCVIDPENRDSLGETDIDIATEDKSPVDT
Sequence of Lysosomal acid glucosylceramidase (Homo sapiens) (P04062 whole entry, looked up): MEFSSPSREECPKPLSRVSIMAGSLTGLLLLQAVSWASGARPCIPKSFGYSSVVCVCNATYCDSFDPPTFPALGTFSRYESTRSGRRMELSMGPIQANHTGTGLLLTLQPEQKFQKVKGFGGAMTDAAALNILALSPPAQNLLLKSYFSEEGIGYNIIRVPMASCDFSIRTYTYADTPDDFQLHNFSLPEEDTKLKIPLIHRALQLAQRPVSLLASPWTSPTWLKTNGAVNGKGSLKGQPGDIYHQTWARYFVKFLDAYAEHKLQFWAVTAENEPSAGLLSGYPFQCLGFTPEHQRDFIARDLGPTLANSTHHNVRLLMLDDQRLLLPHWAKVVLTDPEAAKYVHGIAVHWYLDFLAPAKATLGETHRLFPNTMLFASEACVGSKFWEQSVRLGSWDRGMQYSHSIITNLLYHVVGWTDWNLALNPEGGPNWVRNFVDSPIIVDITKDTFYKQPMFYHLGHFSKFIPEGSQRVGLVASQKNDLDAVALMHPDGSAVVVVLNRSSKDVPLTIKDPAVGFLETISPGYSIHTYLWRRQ
Sequence of Ubiquitin carboxyl-terminal hydrolase 1 (Homo sapiens) (O94782 whole entry, looked up): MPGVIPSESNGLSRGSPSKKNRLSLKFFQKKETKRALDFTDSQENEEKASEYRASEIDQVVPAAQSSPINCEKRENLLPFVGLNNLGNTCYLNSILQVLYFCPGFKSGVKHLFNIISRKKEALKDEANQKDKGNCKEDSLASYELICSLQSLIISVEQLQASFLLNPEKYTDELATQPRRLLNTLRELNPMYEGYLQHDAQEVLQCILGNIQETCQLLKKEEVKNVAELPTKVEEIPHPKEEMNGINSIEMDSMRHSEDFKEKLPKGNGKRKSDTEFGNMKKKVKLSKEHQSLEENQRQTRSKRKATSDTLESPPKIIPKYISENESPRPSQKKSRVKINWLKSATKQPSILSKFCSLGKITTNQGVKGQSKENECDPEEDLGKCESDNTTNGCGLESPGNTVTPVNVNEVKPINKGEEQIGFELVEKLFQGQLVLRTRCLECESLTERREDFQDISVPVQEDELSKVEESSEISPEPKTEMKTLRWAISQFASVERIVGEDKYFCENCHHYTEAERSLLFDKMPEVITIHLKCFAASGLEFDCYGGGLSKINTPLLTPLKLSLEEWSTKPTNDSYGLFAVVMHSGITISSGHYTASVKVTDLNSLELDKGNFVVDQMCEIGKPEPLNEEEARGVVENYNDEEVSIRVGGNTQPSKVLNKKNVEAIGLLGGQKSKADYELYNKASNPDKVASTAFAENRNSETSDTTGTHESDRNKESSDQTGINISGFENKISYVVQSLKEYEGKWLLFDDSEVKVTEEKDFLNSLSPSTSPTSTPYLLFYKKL
Sequence of Cytochrome P450 3A4 (Homo sapiens) (P08684 whole entry, looked up): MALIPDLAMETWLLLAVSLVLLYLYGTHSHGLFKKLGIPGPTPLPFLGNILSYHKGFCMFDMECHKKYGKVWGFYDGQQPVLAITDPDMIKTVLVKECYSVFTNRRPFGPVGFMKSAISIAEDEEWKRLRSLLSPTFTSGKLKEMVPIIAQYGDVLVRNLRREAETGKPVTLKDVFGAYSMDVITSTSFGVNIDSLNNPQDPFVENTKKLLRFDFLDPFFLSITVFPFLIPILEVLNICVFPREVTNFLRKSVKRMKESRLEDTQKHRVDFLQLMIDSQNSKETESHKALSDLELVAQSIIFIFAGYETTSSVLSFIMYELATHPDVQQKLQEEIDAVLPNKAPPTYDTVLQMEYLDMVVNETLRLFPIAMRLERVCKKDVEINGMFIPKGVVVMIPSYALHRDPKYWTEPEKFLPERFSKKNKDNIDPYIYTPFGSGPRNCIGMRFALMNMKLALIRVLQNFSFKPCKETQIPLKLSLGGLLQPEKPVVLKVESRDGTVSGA

On to `O=C(O)CC[C@@]1(c2ccccc2)NC(=O)NC1=O`, for which the Potency in assay [1] is greater than 11.4 µM; in [6] it was greater than 46 µM; in assay [7], greater than 9.22 µM. Further, the results for the activity change, negative = inhibition in [2] and in assay [4] were 3.07% and 8.48%, respectively. In addition, the Potency entry in [3], in [8] and in assay [9] was “inactive” throughout. The activity, negative = inhibition in assay [5] was 2.02%.
Turning to `COc1ccccc1-c1nc(NCc2ccccc2)c2ccccc2n1`, the Potency in assay [1] was greater than 11.4 µM; in assay [3], 0.398 µM (active); in [6], greater than 46 µM; in [7], greater than 46 µM; in assay [10], 3.98 µM (active); in [14], 11.2 µM (active). Besides, the activity change, negative = inhibition in [2] is 24%; in assay [4], -19.4%. For the same molecule, the activity, negative = inhibition in [5] was 0.0453%. The Potency result in assay [8] and in assay [11] was “inactive” each time. For the same molecule, the call in [12] and in [13] was inactive.
As for `CC(C)(C)NC[C@@H](O)c1ccc(O)c(CO)n1`, the Potency in assay [1] is greater than 11.4 µM; in assay [6], greater than 46 µM; in assay [7] it was greater than 9.22 µM. Further, the activity change, negative = inhibition was -2.07% in [2], 10.1% [at 2.29 µM] in [3] and 10.1% in assay [4]. The values for the activity, negative = inhibition in [5], in [15] (parasite line A) and in [15] (parasite line B) were 19.4%, 8.88% and 0.372%, respectively. Besides, the Potency entry (in assay [8]; in assay [9]; in [14]; with AS120; in the assay on CP203; in the assay on DFO2036) was “inactive” each time. In the assay with W2, the Potency entry was “inactive”.
As for `CCn1c(CCCc2nc3c([nH]2)c(=O)n(C)c(=O)n3C)nc2c1c(=O)n(C)c(=O)n2C`, the Potency is greater than 11.4 µM in assay [1], greater than 46 µM in assay [6] and greater than 9.22 µM in [7]. In addition, the activity change, negative = inhibition in assay [2] is -3.01%; in assay [3] it was -16.7% [at 2.29 µM]; in assay [4] it was 6.75%. The activity, negative = inhibition in assay [5] is 1.77%. Further, the Potency entry in assay [8] and in assay [9] was “inactive” in each case.
Take `c1cc(NNc2cccc(-c3nn[nH]n3)c2)cc(-c2nn[nH]n2)c1`: the Potency in assay [1] is greater than 11.4 µM; in assay [6] it was greater than 46 µM; in assay [7], greater than 9.22 µM. In addition, the activity change, negative = inhibition in [2] is 5.72%; in assay [3] it was -15.5% [at 2.29 µM]; in [4], 2.46%. Also, the activity, negative = inhibition in assay [5] was 2.5%. For the same molecule, the Potency result in assay [8] and in [9] was “inactive” each time.
Turning to `O=C(Nc1nnc(-c2ccco2)o1)c1ccc(S(=O)(=O)N2CCOCC2)cc1`, the call in assay [16] was inactive.
Turning to `O=C(O)[C@H](CCc1ccccc1)N1C(=O)c2ccccc2C1=O`, the figures for the Potency in assay [1], in [6] and in assay [7] were greater than 11.4 µM, greater than 46 µM and greater than 9.22 µM, respectively. Moreover, the activity change, negative = inhibition in assay [2] is -11.9%; in assay [3], -9.6% [at 2.29 µM]; in [4], -3.82%. For the same molecule, the activity, negative = inhibition in assay [5] is 8.91%. The Potency entry in [8] is “inactive”.

Source of the values: PubChem BioAssay (NCATS).
